# Assay outcomes as filed in PubChem.
# This is a sample that favours compounds with a hit; in the whole collection about 22% have one here.
# F-actin modifier = modifiers of F-actin cytoskeleton organization, primary screen, imaging, HUVEC, phalloidin staining, high-content imaging; AID 836, 2007; inhibition, % at 2 µM; HUVEC TNFa F-actin phalloidin imaging; 0.18% of 91,000 active;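 active = inhibition above the batch mean plus 3 SD and confirmed as a hit by visual image inspection, cut at about 30% in these data, passing the limit was not always enough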
# CYP2C19 act = human CYP2C19 activators, primary screen, biochemical, luminescence; activation factor at 5 µM; Cytochrome P450 2C19 (Homo sapiens), P33261; 96,000 tested, under 10 active; recombinant CYP2C19, luciferin-H EGE luminescence; stronger effect = higher value; 0 = fully inhibited enzyme, 1 = untreated enzyme;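 active = activation factor of at least 2 at 5 µM in the primary screen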
# Target sequence (P33261 whole entry, looked up): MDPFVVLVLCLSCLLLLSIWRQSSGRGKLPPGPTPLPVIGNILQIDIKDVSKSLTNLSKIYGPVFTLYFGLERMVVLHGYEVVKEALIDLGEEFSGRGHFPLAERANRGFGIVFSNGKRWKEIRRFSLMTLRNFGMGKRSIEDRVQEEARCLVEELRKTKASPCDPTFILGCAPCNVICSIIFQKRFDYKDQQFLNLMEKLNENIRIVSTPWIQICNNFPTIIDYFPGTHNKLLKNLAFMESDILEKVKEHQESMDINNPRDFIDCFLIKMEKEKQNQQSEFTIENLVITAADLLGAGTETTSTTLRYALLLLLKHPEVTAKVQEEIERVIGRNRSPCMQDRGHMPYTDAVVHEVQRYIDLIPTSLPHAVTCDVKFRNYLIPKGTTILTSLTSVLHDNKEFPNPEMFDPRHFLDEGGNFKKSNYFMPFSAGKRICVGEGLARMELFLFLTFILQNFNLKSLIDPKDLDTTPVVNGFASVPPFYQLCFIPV
# CYP2C9 act = human CYP2C9 activators, primary screen, biochemical, luminescence. AID 1024, 2008. recombinant CYP2C9, luciferin-H conversion; stronger effect = higher value; factor 1 = untreated enzyme, 0 = blocked. 1.4% of 96,000 active. activation factor at 5 µM;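 active = activation factor of 2 or more for CYP2C9 at a 5 µM dose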
# CYP2C9 inh = blockers of cytochrome P450 2C9 activity – biochemical, luminescence, ADME assay, primary screen. 20% of 96,000 active. CYP2C9 Supersomes, luciferin-H conversion. P11712. AID 777, 2007. inhibition, % at 5 µM;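 active = blocking of liver enzyme CYP2C9 beyond about 50% at 5 µM, limit read from the data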
# E-sel TNF inh = E-selectin induction blockers in HUVEC – imaging, immunofluorescence, high content, primary screen; HUVEC TNFa-induced E-selectin immunofluorescence; inhibition, % at 2 µM; 0.71% of 120,000 active; AID 1246, 2008;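 active = inhibition above the batch mean plus 3 SD, and confirmed as a hit on visual image review, cut at about 43% in these data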
# CYP2C19 inhib = blockers of cytochrome P450 2C19 activity – biochemical, luminescence, ADME assay, primary screen; AID 778, 2007; 21% of 96,000 active; CYP2C19 Supersomes, luciferin-H EGE luminescence, 30 min; inhibition, % at 5 µM;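 active = CYP2C19 inhibition above a set limit at 5 µM in the primary screen, cut at about 50% in these data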
# Hits are given with their value; – = inactive; · = not tested or not shown.
SMILES,F-actin modifier,CYP2C19 act,CYP2C9 act,CYP2C9 inh,E-sel TNF inh,CYP2C19 inhib
COc1ccc(-c2cn3cc(Cl)ccc3n2)cc1OC,–,–,–,79,·,80
COc1ccccc1NC(=O)CSc1nnnn1Cc1ccccc1,–,–,–,–,–,91.6
COC(=O)C1=C(C)NC(=O)/C1=C\c1cc(C)n(-c2cc(C)cc(C)c2)c1C,–,–,–,92,·,82
Cc1ccc(NC(=S)NC(NC(=O)c2ccccc2C)C(Cl)(Cl)Cl)c(C)c1 (stereo not drawn),–,–,–,73,–,–
CCOC(=O)c1sc(NS(=O)(=O)c2ccccc2)nc1C,–,–,–,81.0,–,–
COc1ccc(OC)c(NS(=O)(=O)c2ccc(SC)cc2)c1,–,·,·,·,–,·
Nn1c(SCC(=O)NCc2ccc3c(c2)OCO3)nnc1C1CC1,–,–,–,–,–,–
CC#CCCCC(=O)Nc1ccccc1C(=O)O,–,–,–,–,·,–
CN(C)C(=S)NC1CCS(=O)(=O)C1 (stereo not drawn),·,·,·,·,–,·
CCOc1nnnc2c1sc1nc(N3CCOCC3)c3c(c12)CCCC3,–,–,–,97.5,–,93.7
COc1ccc(C2C(C#N)=C(N)OC3=C2C(=O)CC(C)C3)c(OC)c1OC (stereo not drawn),–,–,–,58,–,–
O=C(NC(=O)c1cccc(OC(F)(F)C(F)F)c1)OC1CCS(=O)(=O)C1 (stereo not drawn),·,–,–,–,54,–
Cc1ccc(-c2nc(-c3ccccn3)no2)cc1,–,–,–,58.0,–,87.4
CCc1cc(=O)oc2cc(OC(C)C(=O)O)c(Cl)cc12 (stereo not drawn),·,–,–,–,–,–
CCOc1ccc(CCNC(=O)Cn2c(-c3nonc3N)nc3ccccc32)cc1OCC,·,–,–,69.6,–,–
CC1C(=O)CC(c2ccccc2)NC1c1ccccc1 (stereo not drawn),–,–,–,–,–,82
CC(C)C(=O)Nc1ccc(C(=O)N2CCCCCC2)cc1,–,–,–,–,–,–
CCOC(=O)C(C)(C)C(=O)C(C)(C)C(O)c1ccccn1 (stereo not drawn),–,–,–,–,–,51
O=C(c1cccnc1)N1CCN(Cc2ccccc2Br)CC1,–,–,–,–,–,79.6
O=C1c2ccccc2C(=O)N1CCCCN(C(=O)c1ccco1)c1ccc(Cl)cc1,–,–,–,82.5,·,56.6
O=C(CCC(=O)c1cccs1)Nc1ccccc1F,–,–,–,–,–,52
Cn1c(CNc2ccccc2)nc2ccccc21,–,–,–,–,·,52
Cc1cc(C(=S)N2CCOCC2)c(C)n1-c1ccc(F)cc1,·,·,·,·,–,·
CCCC(=O)NCCCc1nc2ccccc2n1C,·,–,–,–,–,–
COc1ccc2[nH]c(=O)c(CN(C(C)=O)c3cccc(C)c3)cc2c1,–,–,–,–,·,–
SMILES,F-actin modifier,CYP2C19 act,CYP2C9 act,CYP2C9 inh,E-sel TNF inh,CYP2C19 inhib
CCOC(=O)/C(C#N)=C1/SC(CC)C(=O)N1c1ccc(C)cc1 (stereo not drawn),–,–,–,55.3,–,90.7
COc1ccccc1N1CCN(S(=O)(=O)c2ccc(Br)s2)CC1,–,–,–,–,–,–
Cc1cc(C)c(NC(=O)CSc2nc(COc3ccccc3)nc3ccccc23)c(C)c1,–,–,–,85,·,–
COc1ccc(N2CCN(C(=O)CSc3ncccc3-c3nc4ccccc4[nH]3)CC2)cc1,–,–,–,–,·,–
N=C1C(c2nc3ccccc3c(=O)[nH]2)=C(O)CN1CCO,–,–,–,–,–,–
CCCCCn1ccc(=O)c2c(C(F)(F)F)nccc21,–,·,·,·,–,·
